Only some compounds are listed: those with a hit (about 1.3% of all), similar ones and a draw of the others.
PME-1 inh – blocks human protein phosphatase methylesterase 1; Q9Y570; recombinant PME-1, FP-Rh probe fluorescence polarization; inhibition, % at 5.9 µM; 320,000 compounds, 0.53% hits;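 active = inhibition above the campaign mean of all compounds plus 3 SD, cut at about 26% in these data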;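 also: competitive labeling of PME-1 active site by serine hydrolase directed probe; 0% = PME-1 with DMSO and 100% = wells lacking PME-1 enzyme; inhibitors block probe labeling so polarization falls and inhibition rises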
Target sequence (Q9Y570 whole entry, looked up): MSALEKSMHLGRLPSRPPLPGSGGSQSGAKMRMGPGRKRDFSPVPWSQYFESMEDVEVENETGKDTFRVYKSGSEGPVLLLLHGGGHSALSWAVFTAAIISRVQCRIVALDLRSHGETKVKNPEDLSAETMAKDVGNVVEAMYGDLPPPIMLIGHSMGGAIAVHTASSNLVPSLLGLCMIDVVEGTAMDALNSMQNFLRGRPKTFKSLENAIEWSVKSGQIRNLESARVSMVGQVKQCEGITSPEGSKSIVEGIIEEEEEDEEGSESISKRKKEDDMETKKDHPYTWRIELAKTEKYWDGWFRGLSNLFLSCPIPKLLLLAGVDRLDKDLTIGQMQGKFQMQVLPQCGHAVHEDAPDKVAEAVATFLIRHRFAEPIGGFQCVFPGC
PREPL inh – inhibits the human prolyl oligopeptidase-like enzyme. Q4J6C6. recombinant PREPL, fluorescence polarization activity-based probe. inhibition, % at 5.96 µM. 320,000 compounds, 0.68% hits. AID 2751; in the data active = inhibition above about 43%;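 also: 0% = enzyme with DMSO and 100% = wells lacking enzyme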
Fam108B inh – counter-screen for RBBP9 inhibitors: inhibitors of mouse Fam108B | recombinant Fam108B, FP-Rh probe fluorescence polarization | inhibition, % at 9.51 µM | 300,000 compounds, 0.33% hits | AID 1947;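 active = inhibition above the screen mean inhibition plus 3 SD, computed separately per campaign, cut at about 18% in these data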;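 also: inhibitors lower polarization as less probe binds the enzyme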
LYPLA1 counter – LYPLA1 (human) inhibition in PME1 counter-screen | recombinant LYPLA1, FP-Rh probe fluorescence polarization | inhibition, % at 5.9 µM | 320,000 compounds, 0.16% hits | AID 2174;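 active = inhibition above the mean of all tested compounds plus 3 SD, set per campaign, cut at about 14% in these data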;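 also: inhibitors block serine hydrolase probe labeling of LYPLA1 so polarization falls; 0% = enzyme with DMSO and 100% = wells lacking LYPLA1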
Target sequence (O75608 whole entry, looked up): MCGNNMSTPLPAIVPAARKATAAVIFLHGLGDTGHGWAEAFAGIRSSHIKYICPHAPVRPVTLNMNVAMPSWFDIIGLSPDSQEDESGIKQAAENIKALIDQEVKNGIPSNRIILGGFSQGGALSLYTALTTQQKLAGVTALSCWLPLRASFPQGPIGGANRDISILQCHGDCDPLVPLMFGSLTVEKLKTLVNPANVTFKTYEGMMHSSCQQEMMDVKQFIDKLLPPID
LYPLA2 inh – blocks human lysophospholipase 2, a PME1 counter-screen; O95372; recombinant LYPLA2, FP-Rh probe fluorescence polarization; inhibition, % at 5.9 µM; 320,000 compounds, 0.38% hits;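 active = inhibition above the screen-wide mean plus 3 SD, limit set per campaign, cut at about 26% in these data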;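 also: 0% = LYPLA2 with DMSO and 100% = wells lacking LYPLA2 enzyme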
Numbers without * were called inactive; nt = no result given.

SMILES	PME-1 inh	PREPL inh	Fam108B inh	LYPLA1 counter	LYPLA2 inh
COc1ccc(-c2c(C(F)(F)F)nn(C)c2NC(=O)CSCC(=O)O)cc1	-1.1	4.4	0.3	0.2	1.7
CCOC(=O)CN(Cc1ccccc1)C(=O)OC(C)(C)C	-1.7	-4.4	2.2	-3.0	-1.5
NS(=O)(=O)c1ccc(CCNc2ccnc3cc(Cl)ccc23)cc1	-9.4	-7.3	1.8	3.9	6.7
COc1cccc(/C=C/C(=O)OCC(=O)Nc2ccc(Cl)c(S(=O)(=O)N(C)C)c2)c1OC	-18.7	-2.7	-26.1	-26.8	-44.7
COc1ccc(NC(=O)c2c[nH]n3c(=O)cc(C4CCN(C(=O)OC(C)(C)C)CC4)nc23)cc1Cl	32.8*	26.6	4.7	0.5	-3.3
COc1ccccc1NC(=O)c1cc2ccc(O)cc2o/c1=N\O	27.4*	18.6	15.7	1.9	7.4
O=C(NCCC1CC1(Cl)Cl)Nc1ccccc1 (centres undefined)	-5.4	3.4	-0.9	-1.9	-3.7
CC(=O)Nc1ccc(S(=O)(=O)NCC(=O)N2CCN(S(=O)(=O)c3cccs3)CC2)cc1	0.9	9.9	nt	-0.4	-5.9
C#CCOCCOCCOCCNc1nc(N2CCN(C(=O)CCCCCCCCCCNC(=O)[C@H](CCCCN)n3cc(C[C@@H](C)CC)nn3)CC2)nc(N2CCN(C(=O)CCCCCCCCCCNC(=O)[C@H](CCCCN)n3cc(C[C@@H](C)CC)nn3)CC2)n1	-8.8	46.5*	-4.6	-9.9	-12.6
CC1=Nc2ccccc2/C1=C/c1sc(=N)n(-c2nccs2)c1O	39.2*	3.6	12.7	4.3	0.0
Cc1cc(N=Nc2ccc(C)c(N=Nc3cc(C)c(N)cc3N)c2)c(N)cc1N	8.8	69.9*	10.0	0.2	-1.4
COc1ccc(/C=C2\CN(Cc3ccccc3)C/C(=C\c3ccc(OC)c(O)c3)C2=O)cc1O	26.6*	23.4	16.4	-4.1	14.8
CC(C)=NOc1nc(NC(=O)NS(=O)(=O)c2ccccc2Cl)nc(N(C)C)n1	-6.9	2.7	-4.2	-4.1	-9.0
Cc1cc(C)n(Cc2cc(C(=O)O)c3ccccc3n2)n1	-13.0	7.3	-6.5	-4.3	-2.6
CCOC(=O)c1sc2nc(CC(=O)OC)nc(N3CCN(c4ccc(OC)cc4)CC3)c2c1C	-1.1	48.1*	0.3	-0.8	-6.2
CCN(C(=O)CSc1n[nH]c(N)n1)C1CCCCC1	nt	8.9	nt	nt	nt
CCOc1cc(NC(=S)NCC2CCCO2)c(OCC)cc1NC(=O)CC(C)C (centres undefined)	1.0	-1.0	-2.5	2.6	7.7
CN(c1ccc(OC(=O)CN2C(=O)NC3(CCCC3)C2=O)cc1)S(=O)(=O)c1ccccc1	-4.1	-8.7	-1.2	2.0	6.9
Cc1ccc(O)c(N=CC2=C(O)c3ccccc3C2=O)c1	34.1*	27.1	16.4	0.1	-3.6
CCOC(=O)N/N=C/c1cc(OC)c(O)c(OC)c1	-0.5	4.1	3.5	-4.1	-2.5
COc1ccc(-c2c/c(=N\c3nc(-c4ccccc4)c(C)s3)c3ccccc3o2)cc1O	30.7*	21.6	15.3	-14.1	-6.7
CC(=O)c1c(C)[nH]c(C(=O)Nc2nc(-c3ccc(Cl)cc3)cs2)c1C	51.0*	2.3	-5.8	-1.8	-2.4
CCCCCC1CCC(c2ccc(/C(N)=N/O)cc2)CC1 (centres undefined)	3.2	2.8	3.1	3.1	6.1
CCOC(=O)c1cc(COc2cc(Cl)cc(Cl)c2)on1	0.6	2.9	2.4	0.8	0.7
Cn1cnnc1SCc1ccc(C(=O)N=Nc2c(O)n(Cc3ccc(Cl)cc3)c3ccccc23)cc1	3.8	21.7	-1.1	4.2	26.5*
SMILES	PME-1 inh	PREPL inh	Fam108B inh	LYPLA1 counter	LYPLA2 inh
O=c1cc(N2CCCCC2)c(-c2ccccc2)nn1Cc1c(Cl)cccc1Cl	29.8*	6.2	-2.6	-3.6	1.9
Cc1[nH]c2ccccc2c1N=Nc1ccccc1C(=O)O	30.2*	34.1	11.0	0.8	-7.9
CC(=O)Nc1cccc(NC(=O)c2cc([N+](=O)[O-])ccc2N2CCCCC2)c1	4.9	8.4	nt	-5.4	-7.2
CC(C(=O)Nc1ccc([N+](=O)[O-])cc1)N1CCN(C/C=C/c2ccccc2)CC1 (centres undefined)	-5.1	8.0	-1.4	-1.1	31.0*
CCn1ncc(S(=O)(=O)NCc2ccccc2Cl)c1C	4.5	20.5	3.7	2.8	5.4
O=[N+]([O-])CC(=Nc1ccc(Cl)cc1)N/N=C\c1oc(O)c2ccccc12	52.0*	8.8	8.2	2.4	4.9
COc1ccc(C(CCNCc2ccc(OC)c(OC)c2)c2ccc(F)cc2)cc1 (centres undefined)	1.0	6.7	-1.7	-4.2	-4.8
COc1ccc(NC(=O)CN2C(=O)COc3ccc(S(=O)(=O)N4CCCCC4)cc32)cc1OC	4.8	1.9	2.4	1.9	3.9
COc1cccc(C2Nc3c(F)cc(Br)cc3C3C=CCC32)c1OC (centres undefined)	-2.5	9.0	-1.2	4.6	3.7
Cc1cccnc1Nc1nc(-c2ccccn2)cs1	12.0	23.1	3.4	3.5	10.1
COC(=O)c1ccccc1C(=O)c1ccc2c(c1)NC(=O)CO2	39.4*	-4.0	2.9	2.3	4.8
COc1cc2c(cc1NC(=S)Nc1cccc(C)c1)oc1ccccc12	7.0	44.2*	4.8	-3.2	-8.7
COc1ccccc1-c1nnc(Nc2nc3c(OC)cccc3s2)o1	31.1*	10.3	8.2	1.4	-2.3
N#CC(C#N)=NNc1ccc(S(=O)(=O)N2CCCCC2)cc1	28.4*	10.0	3.2	-9.5	-1.6
CCC1CCCCN1CCCNC(=O)c1cn(CC)c2ccc(S(=O)(=O)N3CCc4ccccc4C3)cc2c1=O (centres undefined)	12.3	20.1	-3.2	-0.3	2.7
C=C(C)COc1ccc(-c2[nH]ncc2-c2ccc(OC)c(OC)c2)c(O)c1	29.2*	1.0	4.9	-0.5	8.4
COc1cc(NC(=O)C2CCC(CNS(=O)(=O)c3csc(C(N)=O)c3)CC2)cc(OC)c1 (centres undefined)	-2.2	1.2	-2.0	-4.9	4.5
CC1=C(C#N)C(=O)N(C2CCS(=O)(=O)C2)C(=O)/C1=C\c1ccco1 (centres undefined)	-19.9	14.6	64.6*	-9.5	0.9
O=c1[nH]c(C2CCCN(S(=O)(=O)c3ccccc3)C2)nc2c1nnn2Cc1ccccc1 (centres undefined)	33.0*	4.6	1.1	0.5	-0.6
C/C(=N/Nc1nc(-c2ccccc2F)nc2ccccc12)c1ccccc1O	26.4*	22.0	7.5	-14.9	-14.4
COc1ccc(NS(=O)(=O)c2cccc(C(=O)NCc3cccnc3)c2)cc1	3.3	-1.6	-1.9	-1.7	-1.3
